Our source for the Potency values is PubChem BioAssay AID623959 (National Center for Advancing Translational Sciences (NCATS), 2012).

The campaign covered roughly 1,400 compounds. Fewer than 10 were called active. Inconclusive results (about 8%) are left out. Calls come from the whole dose curve; as a rule, active = well fitted curve in the direction sought with a large enough effect; inconclusive = small, poorly fitted or top-dose-only effect, or another doubt; inactive = no such curve, though single readings can be large or run the other way. The list is a sample of the results. A call without a number means that no potency is given here.
Potency is the fitted concentration of half-maximal effect.

Transient receptor potential cation channel subfamily V member 1 (Homo sapiens), sequence (Q8NER1 whole entry, looked up): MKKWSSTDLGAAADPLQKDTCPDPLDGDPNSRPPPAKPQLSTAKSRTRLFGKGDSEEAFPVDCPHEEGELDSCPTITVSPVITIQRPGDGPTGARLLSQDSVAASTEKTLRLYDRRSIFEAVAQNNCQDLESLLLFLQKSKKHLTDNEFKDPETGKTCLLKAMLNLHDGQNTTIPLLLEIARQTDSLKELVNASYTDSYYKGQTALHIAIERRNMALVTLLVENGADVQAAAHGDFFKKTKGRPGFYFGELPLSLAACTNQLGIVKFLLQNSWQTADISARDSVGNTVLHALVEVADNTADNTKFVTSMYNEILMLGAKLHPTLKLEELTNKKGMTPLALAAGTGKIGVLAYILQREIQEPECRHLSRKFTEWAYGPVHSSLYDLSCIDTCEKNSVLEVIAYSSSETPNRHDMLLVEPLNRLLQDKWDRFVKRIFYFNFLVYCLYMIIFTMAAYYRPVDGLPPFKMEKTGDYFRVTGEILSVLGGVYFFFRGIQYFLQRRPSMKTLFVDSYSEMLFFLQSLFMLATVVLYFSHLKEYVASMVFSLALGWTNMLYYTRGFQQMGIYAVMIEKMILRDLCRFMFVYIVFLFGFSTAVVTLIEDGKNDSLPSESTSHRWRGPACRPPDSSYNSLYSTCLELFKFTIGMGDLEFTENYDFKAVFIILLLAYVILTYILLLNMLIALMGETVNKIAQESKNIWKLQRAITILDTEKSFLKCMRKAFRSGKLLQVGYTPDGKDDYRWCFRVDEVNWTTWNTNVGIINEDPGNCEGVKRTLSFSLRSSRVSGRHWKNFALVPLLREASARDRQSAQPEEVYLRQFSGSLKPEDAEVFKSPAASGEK

In this test the target is Transient receptor potential cation channel subfamily V member 1 (Homo sapiens) (UniProt Q8NER1). The test can be described thus: qHTS Assay for Compounds that Act as Potentiators of the Vanilloid Receptor 1: Hit Validation. Particulars: TRPV1-expressing cells, Fluo-8 calcium influx, capsaicin EC20; series mostly up to 42.1 µM. An excerpt:
The transient receptor potential ion channel, family V, number 1, (TRPV1) is one of the most important molecular transducers of painful stimuli and a potential target for analgesic drug development. Although recent clinical trials with orthosteric antagonists have not produced a successful drug because of a hyperthermia side effect and their tendency to block thermal noxious pain, this ion channel is undeniably well placed in the pain pathway, and the idea of blocking pain signals before they enter the CNS is an excellent concept and of proven efficacy when TRPV1 agonists are used. We propose a new approach involving allosteric modulation to impose an activity-dependent constraint within the context of inflammation and tissue damage that would alter the responsiveness of the channel in a way that an orthosteric vanilloid antagonist cannot achieve. We believe that the allosteric modulator approach has not been explored for this target. The main goal of this proposal is to identify additional, new, potent allosteric modulators of TRPV1 that can be used to investigate TRPV1 function. Our recent report provides evidence of proof of concept, but the compounds are just at the edge of utility in terms of potency. […] The question of whether they can be used as analgesic agents is complex, but if suitable compounds are identified then testing for analgesic properties will be conducted. Compounds identified as agonists were re-tested in the primary screen for hit validation. NIH Chemical Genomics Center [NCGC] NIH Molecular Libraries Probe Centers Network [MLPCN] MLPCN Grant: MH089480 Assay Submitter (PI): Michael Iadarola, National Institute of Dental and Cranofacial Research
Upon TRPV1 activation in TRPV1 cells, the channel opens and extracellular cations flow through the channel into the cytosol. A calcium binding dye (Fluo-8) becomes fluorescent when bound to calcium. This dye is pre-loaded into cells and is used as a marker for calcium influx. The amount of accumulated calcium is precisely quantified using the FDSS kinetic reader and the calcium dye. For the HTS assay, freshly prepared cells are plated at a density of 2000/well in 3 ul medium in 1536-well plates and cultured overnight at 35.5C. Cells will be loaded with 1 ul of the homogeneous calcium dye (ABD Bioquest) at room temperature for 40 to 90 minutes. Plates will be loaded into the FDSS kinetic reader and a 1 sec / cycle for 10 second baseline signal will be measured. Compound library will then be added with a pintool at 23 nl and measured kinetically for 3 minutes. This portion of the read is considered the agonist portion of the screen. Following the 3 minutes of incubation, an on board pipettor will deliver 1 ul of capsaicin for a final concentration equal to the EC20. Signal will be measured kinetically for an additional 2 minutes. This portion of the read is considered the allosteric enhancer portion of the screen. The FDSS reader has a standard filter set capable of measuring calcium bound Fluo-8 (ex=480 and em=520 nm).
(Quantitative high-throughput screening tests each substance at several concentrations.)
On to `CC1CC(C)CN(C(=O)c2cc(S(=O)(=O)N3CCCCC3)ccc2Cl)C1` (stereo not drawn), for which the Potency entry was “inactive”.

With `COc1ccc(Cn2nc(-c3ccccc3)c(N3CCCCC3)cc2=O)cc1`, the Potency result is “inactive”. Regarding `CN(Cc1c(O)ccc2c1oc(=O)c1ccccc12)C1CCCCC1`, the Potency entry is “inactive”. For `COc1ccc(C(=O)Nc2nc3ccccc3s2)cc1`, the Potency result was “inactive”.

On to `CSCCC(NC(=O)c1ccc(Cl)cc1)C(=O)NC(C)(C)C` (stereo not drawn), for which the Potency entry is “inactive”. Take `CS(=O)(=O)Nc1nc2ccccc2[nH]1`: the Potency result was “inactive”. As to `CC(=O)Nc1cccc(NC(C)=O)n1`, the Potency entry is “inactive”. For the compound `O=C(O)c1ccc(NC(=O)c2ccccc2Br)c(NC(=O)c2ccccc2Br)c1`, the Potency entry is “inactive”. Regarding `Cc1cc(NC(=O)C(C)C)ncc1NC(=O)c1cccc(F)c1`, the Potency result is “inactive”.

Take `CSCCCN1CC[C@@H](N2CCN(c3ccccc3F)CC2)[C@H](O)C1`: the Potency result is “inactive”.

Turning to `Cc1ccc2c(c1)nnn2C1CCN(C(=O)NCc2ccccc2)CC1`, the Potency entry was “inactive”. Turning to `O=C(CSc1nc2ccccc2[nH]1)c1ccccc1F`, the Potency result is “inactive”.

With `COc1cccc(CNC(=S)Nc2cccc(Cl)c2C)c1`, the Potency result was “inactive”. Regarding `CCOC(=O)C(C(=O)OCC)c1cc(Br)c2noc3c2c1C(=O)c1ccccc1-3`, the Potency was 3.6 µM (active). `CCOC(=O)C(Cc1ccccc1)C(=O)Nc1cccc(C)c1` (stereo not drawn): the Potency entry is “inactive”.

With `N#C/C(=N\Nc1ccc([N+](=O)[O-])cc1)C(=N)N1CCOCC1`, the Potency entry is “inactive”.

On to `CCOC(=O)N1CCN(CCC(=O)Nc2cccc(Cl)c2C)CC1`, for which the Potency result is “inactive”.

With `COc1ccc(-n2c(SCC(N)=O)nc3nc4c(cc3c2=O)COC(C)(C)C4)cc1`, the Potency result was “inactive”. With `NC(=O)c1ccc(-n2nnnc2Oc2ccccc2C(=O)N2CCOCC2)cc1`, the Potency result was “inactive”.

On to `COc1ccc(C2=NCCn3nc4ccccc4c32)cc1`, for which the Potency result was “inactive”. Regarding `COc1ccc(CCNC(=O)c2noc3c2CCCC3)cc1OC`, the Potency result was “inactive”.

Take `COc1cc(/C=N/NC(=S)Nc2cccnc2)cc(OC)c1OC`: the Potency entry was “inactive”. As to `Cn1nc(C(C)(C)C)cc1C(=O)NCc1ccc(N2CCCC2=O)cc1`, the Potency entry is “inactive”. Take `CC(C)Oc1ccc(NC(=O)c2ccncc2)cc1`: the Potency result is “inactive”. In the case of `Cc1cc(C)c(C#N)c(Cl)n1`, the Potency entry is “inactive”. In the case of `CCN(c1ccccc1)S(=O)(=O)c1ccc2c(c1)N(C(C)=O)CCO2` it was “inactive”. On to `Cc1cccc(NCc2cc(Cl)cc(Cl)c2O)n1`, for which the Potency entry was “inactive”. Turning to `Cc1[nH]c2ccccc2c1CCN(Cc1cccnc1)C(=S)Nc1ccc(F)cc1`, the Potency entry is “inactive”. On to `Cn1ncc([N+](=O)[O-])c1C(=O)Nc1ccccc1`, for which the Potency result is “inactive”. In the case of `CN(Cc1ccccc1Cl)C(=O)c1cc2ccccc2o1`, the Potency entry was “inactive”. In the case of `Cc1nc(C(F)(F)F)ccc1C(=O)Nc1ccc(C(F)(F)F)cn1` it was “inactive”. Turning to `COC(=O)[C@H](C)NC(=O)c1cc2c(cn1)[nH]c1ccccc12`, the Potency result was “inactive”.

For `COc1ccc(CNC(=S)Nc2cccc(F)c2)cc1`, the Potency result is “inactive”. As for `CC(=O)c1c[nH]c(C(=O)NCc2ccccc2Cl)c1`, the Potency result was “inactive”.

As for `CCOCc1c(C(=O)Nc2ccc(OC)nc2)oc2ccccc12`, the Potency result is “inactive”.

On to `CC(C)NC(=O)C1CC=CCC1C(=O)O` (stereo not drawn), for which the Potency entry is “inactive”. In the case of `COc1ccc(C(=O)N/N=C/c2ccc(OC)c(CSc3ccccn3)c2)cc1`, the Potency entry was “inactive”.

Regarding `Cc1nc(Nc2cccc(Cl)c2)c2oc3ccccc3c2n1`, the Potency result is “inactive”. With `CC(/C=C/c1ccc2c(c1)OCO2)=N\NC(=O)c1ccccc1`, the Potency result is “inactive”. Regarding `COCCNC(=O)c1cccc(OC2CCN(Cc3cccc(C(C)=O)c3)CC2)c1`, the Potency result is “inactive”. With `O=[N+]([O-])c1ccc(O)c(/C=N/Nc2ccccc2[N+](=O)[O-])c1`, the Potency entry was “inactive”. Next, `CCS(=O)(=O)C1=NN2C(=N)/C(=C\c3ccc(OCCOc4cccc(OC)c4)c(OC)c3)C(=O)N=C2S1`: “inactive”; `Cc1ccccc1C(=O)Nc1nnc(-c2ccc(C(C)(C)C)cc2)s1`: “inactive”.

Turning to `COCCN(CCOC)S(=O)(=O)c1ccc(C(=O)Nc2nnc(C3CC3)o2)cc1`, the Potency result was “inactive”. In the case of `NC(=O)C1(c2ccccc2)OC1c1ccccc1` (stereo not drawn) it was “inactive”; in that of `O=C(O)c1sccc1S(=O)(=O)N1CCN(c2ccc(C(F)(F)F)cn2)CC1`, “inactive”. Next, `CCOC(=O)c1c(C)[nH]c(C)c1C(=O)CN1C(=O)NC(CC(C)C)C1=O` (stereo not drawn): “inactive”. Take `O=C(Cn1c(NCCCO)nc2ccccc21)c1ccc(Cl)cc1`: the Potency result was “inactive”. Regarding `Cc1oc(C(C)(C)C)cc1C(=O)N1CCCC1C(=O)O` (stereo not drawn), the Potency result is “inactive”.

In the case of `CCc1ccc(NC(=O)c2ccc(S(=O)(=O)NCc3cccnc3)cc2)cc1`, the Potency entry was “inactive”.

Take `CC(=O)CC(C)(C)S(=O)(=O)c1ccc(NC(C)=O)cc1`: the Potency entry is “inactive”. In the case of `COc1cc2[nH]c(C(=O)Nc3ccc(F)cc3)cc2c(OC)c1OC` it was “inactive”.

As to `C=C(C(=O)Nc1ccccc1)c1ccc(C)cc1`, the Potency result was “inactive”.

Regarding `CS(=O)(=O)N1N=C(c2cccs2)CC1c1ccc(Cl)o1` (stereo not drawn), the Potency result was “inactive”. In the case of `COc1ccc(-c2cn3cc(C)ccc3n2)cc1OC`, the Potency entry is “inactive”. Turning to `Cc1cccnc1NC(N)=S`, the Potency entry was “inactive”.

In the case of `CCOC(=O)[C@H]1[C@H]2COc3ccc(Cl)cc3[C@@H]2N2C(=O)c3ccc(C)cc3NC(=O)[C@@]12C`, the Potency result was “inactive”.

As to `Cc1nc([N+](=O)[O-])c(C(=O)OCc2ccccc2)n1C`, the Potency entry is “inactive”. `CCCN1C(=O)/C(=C/c2ccncc2)SC1=S`: the Potency entry was “inactive”. In the case of `CC1CCN(C(=O)c2cc(-c3ccc4c(c3)OCO4)on2)CC1` it was “inactive”. Next, `Cn1c(=O)c2ccccc2n(CC(=O)Nc2ccc3c(c2)OCCO3)c1=O`: “inactive”; `O=C(CSc1nc(C2CC2)nc2ccccc12)N1CCCCC1`: “inactive”; `COCCNC(=O)CCc1c(C)nc2c(c(C)nn2-c2ccc(C)cc2)c1C`: “inactive”. As to `O=C(Cc1nc2ccccc2[nH]1)c1ccc(Cl)cc1`, the Potency result was “inactive”.

As for `COc1ccc2c(c1)C(c1ccc(Cl)cc1)NC(=O)C2` (stereo not drawn), the Potency result is “inactive”.

With `CC(=O)Nc1cc(-c2ccccc2)ccc1O`, the Potency entry was “inactive”.

For the compound `CCc1ccc(NC(=O)C2CCCN(S(=O)(=O)c3c(C)[nH]c(=O)[nH]c3=O)C2)cc1` (stereo not drawn), the Potency result is “inactive”. As for `CCCCOc1ccc(C(=O)Nc2cccc(-n3cnnn3)c2)cc1OC`, the Potency result was “inactive”. As for `COc1ccc(C(=O)N(C)C2CCCN(Cc3ccccc3F)C2)cc1OC` (stereo not drawn), the Potency result is “inactive”. Turning to `Cc1nn(C)c(C(=O)Nc2ccc(S(=O)(=O)NC34CC5CC(CC(C5)C3)C4)cc2)c1Br`, the Potency entry was “inactive”. Take `CCN(CC)CCN(Cc1cc2cc(C)ccc2[nH]c1=O)C(=O)Nc1ccccc1OC`: the Potency result was “inactive”. For the compound `COc1ccc(Nc2nc(C)nc3c2oc2ccccc23)cc1`, the Potency entry is “inactive”.

For the compound `Cc1ccc(NC(=O)CSc2nnc(-c3ccccn3)n2C)cc1`, the Potency result is “inactive”.
